This excerpt belongs to a sample that is enriched for hits.
LASV entry inh = blocks Lassa virus binding to or entry into cells | Lassa virus pseudotype entry inhibition, cell reporter | Potency, µM (doses to about 37.9 µM), inactives show at the highest dose activity change, negative = inhibition, actives largely listed as inhibitors | 300,000 compounds, 1.2% hits | AID 540256; calls by dose curve; tested in HEK293 cells; further: potency means the concentration at half of the fitted maximal effect; on the % scale 0 is the no-effect control and ±100 the full control effect; nearly all actives have a fitted effect of over 50% in size
CHX counter = affects cycloheximide protein synthesis inhibition readout, counter-screen; cell reporter, cycloheximide protein synthesis inhibition counterscreen; max response, %; 300,000 compounds, 12% hits; in the data active means max response mostly above about 13%, no sharp cut-off; inactive means mostly below about 14%; further: read at 38.3 µM for the half of the compounds with a filed dose; 0% is about no effect
Shiga toxin inh = inhibitors of Shiga toxin in Vero cells; Vero cells, Shiga toxin protein synthesis inhibition reporter; inhibition, % at 38.7 µM; 290,000 compounds, 9.2% hits; AID 2315; in the data active means inhibition mostly above about 28%, no sharp cut-off; inactive means mostly below about 43%; further: 0% is about no effect
Vaccinia mCherry = vaccinia inhibition (mCherry reporter); Vaccinia virus mCherry reporter infection, fluorescence; Potency, µM (series often up to 36.5 µM), without a hit: at the top dose activity change, negative = inhibition, usual class: inhibitors; 310,000 compounds, 0.63% hits; AID 720579; calls by dose curve; tested in A549 cells; further: potency means the concentration at half of the fitted maximal effect; on the % scale 0 is the no-effect control and ±100 the full control effect; nearly all actives have a fitted effect of over 35% in size
VACV Venus inh = vaccinia inhibition (Venus reporter). AID 720580. 330,000 compounds, 0.46% hits. Potency, µM (series often up to 36.5 µM), for inactives: at the top dose activity change, negative = inhibition, actives largely listed as inhibitors. Vaccinia virus Venus reporter expression, fluorescence; calls by dose curve; tested in A549 cells; further: potency means the concentration at half of the fitted maximal effect; on the % scale 0 is the no-effect control and ±100 the full control effect; nearly all actives have a fitted effect of over 30% in size
Marburg entry inh = blocks Marburg virus binding to or entry into cells; Marburg virus pseudotyped entry inhibition, cell reporter; Potency, µM (doses to about 37.8 µM), inactives show top-dose activity change, negative = inhibition, actives largely listed as inhibitors; 300,000 compounds, 1.8% hits; AID 540276; calls by dose curve; tested in HEK293 cells; further: potency means the concentration at half of the fitted maximal effect; on the % scale 0 is the no-effect control and ±100 the full control effect
* hit, by the source's call; i = inactive; u = inconclusive; x = no result given; [ ] = dose if it differs, or a comment.

SMILES	LASV entry inh	CHX counter	Shiga toxin inh	Vaccinia mCherry	VACV Venus inh	Marburg entry inh
CCc1ccc(NCc2nc(-c3ccccc3)no2)cc1	-3.4%	30.7*	47.3*	-4.9%	-9.0%	u
CC(C)(C)NS(=O)(=O)c1ccc(CCC(=O)Nc2cc(Cl)ccc2Oc2ccccc2)cc1	u	12.0	-5.9	u	u	8.91µM*
Cn1cccc1CC(=O)N/N=C/C=C/c1ccccc1	3.8%	24.7*	82.4*	-13.6%	-15.0%	u
Cc1nnc(NC(=O)c2sc3nc(-c4cccs4)cc(C(F)(F)F)c3c2N)s1	-20.8%	41.5*	57.4*	-28.7%	94.7%	u
COc1ccc(-c2csc(Nc3ccc(C)cn3)n2)cc1	5.3%	10.6	6.8	-14.1%	-17.2%	-5.7%[46.1 µM]
CCCCCCCc1nc2c(=O)n(C)c3ccccc3c2o1	8.4%	-4.5	-8.2	x	x	-14.7%
COCCCN1CN=C(NS(=O)(=O)c2ccc(NC(C)=O)cc2)NC1	-2.6%[46.1 µM]	x	x	-6.6%	-2.3%	u
CCCN1CCN(c2cc3c(cc2F)c(=O)c(S(=O)(=O)c2ccc(Cl)cc2)cn3C)CC1	-6.9%[46.1 µM]	x	x	-17.2%	-19.8%	x
O=C1C=C2C=C[C@@H]3C[C@@]2(O1)[C@H]1CCCCN31	x	x	x	u	14.1µM*	x
O=C(c1ccco1)[C@@H]1[C@@H]2C(=O)N(c3ccccc3)C(=O)[C@@H]2C2c3ccccc3C=CN21 (some centres undefined)	-9.1%	14.1	9.3	-8.3%	12.2%	18.9%
COc1ccc(Nc2nc(N)nc(SCc3nnc(C)s3)n2)cc1	u	24.8*	40.0	-19.8%	-9.8%	7.0%
C[C@@]12C(C[C@H](O)[C@@]34C[C@@H](CCC13)[C@@H](CO)C4=O)[C@](C)(C(=O)O)CC[C@@H]2O (some centres undefined)	x	x	x	42.9%	0.6%	x
CC1CCCCC12NC(=O)N(CC(=O)NC(=O)Nc1ccc3c(c1)OCCO3)C2=O (centres undefined)	u	33.2*	104.8*	x	u	-3.2%
CCCc1nc(-c2ccc(-c3ccc(F)cc3)cc2)no1	-1.0%	17.9*	28.7	x	x	3.7%
C=CCn1c(O)c(C(CC)=Nc2ccc(N(CC)CC)cc2)c(=O)[nH]c1=O	3.26µM*	-2.5	-3.0	x	x	-1.3%
Cc1ccc(NC(=O)Cn2ncn3c(cc4ccccc43)c2=O)cc1F	-14.0%[46.1 µM]	-2.4	13.3	-7.0%	-0.5%	u
COc1cc2c(cc1OC)C(COc1cccc(C(F)(F)F)c1)NCC2 (centres undefined)	x	15.7	-7.1	x	x	x
Cc1ccc2c(c1)nnn2C1CCN(CC(=O)Nc2ccc3c(c2)OCCO3)CC1	u	26.2*	22.2	x	x	-0.9%
CC(C)c1ccc(C(=O)CSc2ncn[nH]2)cc1	10.5%	30.6*	81.4*	-18.8%	-4.1%	5.5%
O=C(N/N=C/C=C/c1ccccc1)c1cnccn1	-0.2%	12.7*	29.6	u	u	6.2%
O=C(Nc1nc2ccccc2n1CCN1CCCC1)c1ccc(Cl)cc1	u	16.0	77.9*	x	-16.6%	u
c1ccc2c(c1)nc(N1CCN(C3CCCCC3)CC1)c1nnnn12	x	2.4	20.2	x	x	x
c1ccc(CSC2=NNC(c3ccccn3)S2)cc1 (centres undefined)	u	33.2*	31.8	u	u	u
Cc1csc(SCC(=O)N2CCOc3ccc(C(O)C4CCCCC4)cc3C2)n1 (centres undefined)	x	x	x	-4.7%	-10.7%	x
CC(/C=N/NC(=O)c1ccc(Cn2cc([N+](=O)[O-])cn2)o1)=C\c1ccccc1	6.2%[46.1 µM]	26.0*	71.5*	-11.0%	-11.7%	5.6%[46.1 µM]
COc1cccc(CNC(=O)CCCNC(=O)c2ccc(Cl)cc2)c1	2.7%[46.1 µM]	17.7	-10.0	4.9%	-4.9%	0.8%[46.1 µM]
CCc1ccc2c(c1)/C(=C/C(=O)c1cccs1)C(=O)N2	u	-8.0	-32.6	x	x	u
CC(CNC(=O)CCc1nnc(CCC2CCCCC2)o1)c1ccccc1 (centres undefined)	u	20.8*	38.2	-11.7%	-16.1%	u

Compound activity as filed in PubChem.
